B1: 130 (nucleosome)
DNA 1: ATCCTGGAGAATCCCGGTGCCGAGGCCGCTCAATTGGTCGTAGACAGCTCTAGCACCGCTTAAACGCACGTACGCGCTGTCCCCCGCGTTTTAACCGCCAAGGGGATTACTCCCTAGTCTCCAGGCACGTGTTCAAGGCCAACATCCTGTGAT
DNA 2: ATCACAGGATGTTGGCCTTGAACACGTGCCTGGAGACTAGGGAGTAATCCCCTTGGCGGTTAAAACGCGGGGGACAGCGCGTACGTGCGTTTAAGCGGTGCTAGAGCTGTCTACGACCAATTGAGCGGCCTCGGCACCGGGATTCTCCAGGAT
modifications: reconstituted with mouse histones H2A, H2B, H3.3 and H4
B2: 131 (nucleosome)
DNA 1: ATCCTGGAGAATCCCGGTGCCGAGGCCGCTCAATTGGTCGTAGACAGCTCTAGCACCGCTTAAACGCACGTACGCGCTGTCCCCCGCGTTTTAACCGCCAAGGGGATTACTCCCTAGTCTCCAGGCACGTGTCTCAAGGCCACATCCTGTGAT
DNA 2: ATCACAGGATGTGGCCTTGAGACACGTGCCTGGAGACTAGGGAGTAATCCCCTTGGCGGTTAAAACGCGGGGGACAGCGCGTACGTGCGTTTAAGCGGTGCTAGAGCTGTCTACGACCAATTGAGCGGCCTCGGCACCGGGATTCTCCAGGAT
modifications: reconstituted with mouse histones H2A, H2B, H3.3 and H4
B3: 132 (nucleosome)
DNA 1: ATCCTGGAGAATCCCGGTGCCGAGGCCGCTCAATTGGTCGTAGACAGCTCTAGCACCGCTTAAACGCACGTACGCGCTGTCCCCCGCGTTTTAACCGCCAAGGGGATTACTCCCTAGTCTCCAGGCACGTGTCATCAAGGCCAATCCTGTGAT
DNA 2: ATCACAGGATTGGCCTTGATGACACGTGCCTGGAGACTAGGGAGTAATCCCCTTGGCGGTTAAAACGCGGGGGACAGCGCGTACGTGCGTTTAAGCGGTGCTAGAGCTGTCTACGACCAATTGAGCGGCCTCGGCACCGGGATTCTCCAGGAT
modifications: reconstituted with mouse histones H2A, H2B, H3.3 and H4
B4: 137 (nucleosome)
DNA 1: ATCCTGGAGAATCCCGGTGCCGAGGCCGCTCAATTGGTCGTAGACAGCTCTAGCACCGCTTAAACGCACGTACGCGCTGTCCCCCGCGTTTTAACCGCCAAGGGGATTACTCCCTAGTCTCCAGGCACGTGTCAGATATTCAAGGCCAGTGAT
DNA 2: ATCACTGGCCTTGAATATCTGACACGTGCCTGGAGACTAGGGAGTAATCCCCTTGGCGGTTAAAACGCGGGGGACAGCGCGTACGTGCGTTTAAGCGGTGCTAGAGCTGTCTACGACCAATTGAGCGGCCTCGGCACCGGGATTCTCCAGGAT
modifications: reconstituted with mouse histones H2A, H2B, H3.3 and H4
B5: 138 (nucleosome)
DNA 1: ATCCTGGAGAATCCCGGTGCCGAGGCCGCTCAATTGGTCGTAGACAGCTCTAGCACCGCTTAAACGCACGTACGCGCTGTCCCCCGCGTTTTAACCGCCAAGGGGATTACTCCCTAGTCTCCAGGCACGTGTCAGATATATCAAGGCCATGAT
DNA 2: ATCATGGCCTTGATATATCTGACACGTGCCTGGAGACTAGGGAGTAATCCCCTTGGCGGTTAAAACGCGGGGGACAGCGCGTACGTGCGTTTAAGCGGTGCTAGAGCTGTCTACGACCAATTGAGCGGCCTCGGCACCGGGATTCTCCAGGAT
modifications: reconstituted with mouse histones H2A, H2B, H3.3 and H4
B6: 127 (nucleosome)
DNA 1: ATCCTGGAGAATCCCGGTGCCGAGGCCGCTCAATTGGTCGTAGACAGCTCTAGCACCGCTTAAACGCACGTACGCGCTGTCCCCCGCGTTTTAACCGCCAAGGGGATTACTCCCTAGTCTCCAGGCACGTCAAGGCCATATACATCCTGTGAT
DNA 2: ATCACAGGATGTATATGGCCTTGACGTGCCTGGAGACTAGGGAGTAATCCCCTTGGCGGTTAAAACGCGGGGGACAGCGCGTACGTGCGTTTAAGCGGTGCTAGAGCTGTCTACGACCAATTGAGCGGCCTCGGCACCGGGATTCTCCAGGAT
modifications: reconstituted with mouse histones H2A, H2B, H3.3 and H4
B7: 129 (nucleosome)
DNA 1: ATCCTGGAGAATCCCGGTGCCGAGGCCGCTCAATTGGTCGTAGACAGCTCTAGCACCGCTTAAACGCACGTACGCGCTGTCCCCCGCGTTTTAACCGCCAAGGGGATTACTCCCTAGTCTCCAGGCACGTGTCAAGGCCATACATCCTGTGAT
DNA 2: ATCACAGGATGTATGGCCTTGACACGTGCCTGGAGACTAGGGAGTAATCCCCTTGGCGGTTAAAACGCGGGGGACAGCGCGTACGTGCGTTTAAGCGGTGCTAGAGCTGTCTACGACCAATTGAGCGGCCTCGGCACCGGGATTCTCCAGGAT
modifications: reconstituted with mouse histones H2A, H2B, H3.3 and H4
B8: 17 (nucleosome)
DNA 1: ATCCTGGAGAATCCCGGTGTCAAGGCCACTCAATTGGTCGTAGACAGCTCTAGCACCGCTTAAACGCACGTACGCGCTGTCCCCCGCGTTTTAACCGCCAAGGGGATTACTCCCTAGTCTCCAGGCACGTGTCAGATATATACATCCTGTGAT
DNA 2: ATCACAGGATGTATATATCTGACACGTGCCTGGAGACTAGGGAGTAATCCCCTTGGCGGTTAAAACGCGGGGGACAGCGCGTACGTGCGTTTAAGCGGTGCTAGAGCTGTCTACGACCAATTGAGTGGCCTTGACACCGGGATTCTCCAGGAT
modifications: reconstituted with mouse histones H2A, H2B, H3.3 and H4
B9: 128 (nucleosome)
DNA 1: ATCCTGGAGAATCCCGGTGCCGAGGCCGCTCAATTGGTCGTAGACAGCTCTAGCACCGCTTAAACGCACGTACGCGCTGTCCCCCGCGTTTTAACCGCCAAGGGGATTACTCCCTAGTCTCCAGGCACGTTCAAGGCCAATACATCCTGTGAT
DNA 2: ATCACAGGATGTATTGGCCTTGAACGTGCCTGGAGACTAGGGAGTAATCCCCTTGGCGGTTAAAACGCGGGGGACAGCGCGTACGTGCGTTTAAGCGGTGCTAGAGCTGTCTACGACCAATTGAGCGGCCTCGGCACCGGGATTCTCCAGGAT
modifications: reconstituted with mouse histones H2A, H2B, H3.3 and H4
B10: 133 (nucleosome)
DNA 1: ATCCTGGAGAATCCCGGTGCCGAGGCCGCTCAATTGGTCGTAGACAGCTCTAGCACCGCTTAAACGCACGTACGCGCTGTCCCCCGCGTTTTAACCGCCAAGGGGATTACTCCCTAGTCTCCAGGCACGTGTCAGTCAAGGCCATCCTGTGAT
DNA 2: ATCACAGGATGGCCTTGACTGACACGTGCCTGGAGACTAGGGAGTAATCCCCTTGGCGGTTAAAACGCGGGGGACAGCGCGTACGTGCGTTTAAGCGGTGCTAGAGCTGTCTACGACCAATTGAGCGGCCTCGGCACCGGGATTCTCCAGGAT
modifications: reconstituted with mouse histones H2A, H2B, H3.3 and H4
B11: 15 (nucleosome)
DNA 1: ATCCTGGAGAATCCCGGTCAAGGCCACGCTCAATTGGTCGTAGACAGCTCTAGCACCGCTTAAACGCACGTACGCGCTGTCCCCCGCGTTTTAACCGCCAAGGGGATTACTCCCTAGTCTCCAGGCACGTGTCAGATATATACATCCTGTGAT
DNA 2: ATCACAGGATGTATATATCTGACACGTGCCTGGAGACTAGGGAGTAATCCCCTTGGCGGTTAAAACGCGGGGGACAGCGCGTACGTGCGTTTAAGCGGTGCTAGAGCTGTCTACGACCAATTGAGCGTGGCCTTGACCGGGATTCTCCAGGAT
modifications: reconstituted with mouse histones H2A, H2B, H3.3 and H4
B12: 16 (nucleosome)
DNA 1: ATCCTGGAGAATCCCGGTTCAAGGCCAGCTCAATTGGTCGTAGACAGCTCTAGCACCGCTTAAACGCACGTACGCGCTGTCCCCCGCGTTTTAACCGCCAAGGGGATTACTCCCTAGTCTCCAGGCACGTGTCAGATATATACATCCTGTGAT
DNA 2: ATCACAGGATGTATATATCTGACACGTGCCTGGAGACTAGGGAGTAATCCCCTTGGCGGTTAAAACGCGGGGGACAGCGCGTACGTGCGTTTAAGCGGTGCTAGAGCTGTCTACGACCAATTGAGCTGGCCTTGAACCGGGATTCTCCAGGAT
modifications: reconstituted with mouse histones H2A, H2B, H3.3 and H4
B13: 134 (nucleosome)
DNA 1: ATCCTGGAGAATCCCGGTGCCGAGGCCGCTCAATTGGTCGTAGACAGCTCTAGCACCGCTTAAACGCACGTACGCGCTGTCCCCCGCGTTTTAACCGCCAAGGGGATTACTCCCTAGTCTCCAGGCACGTGTCAGATCAAGGCCACCTGTGAT
DNA 2: ATCACAGGTGGCCTTGATCTGACACGTGCCTGGAGACTAGGGAGTAATCCCCTTGGCGGTTAAAACGCGGGGGACAGCGCGTACGTGCGTTTAAGCGGTGCTAGAGCTGTCTACGACCAATTGAGCGGCCTCGGCACCGGGATTCTCCAGGAT
modifications: reconstituted with mouse histones H2A, H2B, H3.3 and H4
B14: 135 (nucleosome)
DNA 1: ATCCTGGAGAATCCCGGTGCCGAGGCCGCTCAATTGGTCGTAGACAGCTCTAGCACCGCTTAAACGCACGTACGCGCTGTCCCCCGCGTTTTAACCGCCAAGGGGATTACTCCCTAGTCTCCAGGCACGTGTCAGATTCAAGGCCACTGTGAT
DNA 2: ATCACAGTGGCCTTGAATCTGACACGTGCCTGGAGACTAGGGAGTAATCCCCTTGGCGGTTAAAACGCGGGGGACAGCGCGTACGTGCGTTTAAGCGGTGCTAGAGCTGTCTACGACCAATTGAGCGGCCTCGGCACCGGGATTCTCCAGGAT
modifications: reconstituted with mouse histones H2A, H2B, H3.3 and H4
B15: 139 (nucleosome)
DNA 1: ATCCTGGAGAATCCCGGTGCCGAGGCCGCTCAATTGGTCGTAGACAGCTCTAGCACCGCTTAAACGCACGTACGCGCTGTCCCCCGCGTTTTAACCGCCAAGGGGATTACTCCCTAGTCTCCAGGCACGTGTCAGATATATTCAAGGCCAGAT
DNA 2: ATCTGGCCTTGAATATATCTGACACGTGCCTGGAGACTAGGGAGTAATCCCCTTGGCGGTTAAAACGCGGGGGACAGCGCGTACGTGCGTTTAAGCGGTGCTAGAGCTGTCTACGACCAATTGAGCGGCCTCGGCACCGGGATTCTCCAGGAT
modifications: reconstituted with mouse histones H2A, H2B, H3.3 and H4

The binders below were run against NR5A2 wild type;histone octamer (Homo sapiens;, UniProt O00482;C0HKE1;Q6ZWY9;P84244;P62806 1-541;2-130;2-126;2-136;2-103, |) (assay: SeEN-seq (EMSA of nucleosome library followed by sequencing); 0.8 uM human NR5A2; 20 mM Tris-HCl pH 7.5, 120 mM NaCl, 1 mM MgCl2, 10 uM ZnCl2, 1 mM DTT, 100 ug/ml BSA, room temperature, 30 min; 0.1 uM nucleosome library; high values mean tight binding).

Row | Binder | binding signal
1 | B1 | 1.7 log2 enrichment (bound/unbound, relative to Widom 601)
2 | B2 | 3.61 log2 enrichment (bound/unbound, relative to Widom 601)
3 | B3 | 3.78 log2 enrichment (bound/unbound, relative to Widom 601)
4 | B4 | 6.9 log2 enrichment (bound/unbound, relative to Widom 601)
5 | B5 | 7.13 log2 enrichment (bound/unbound, relative to Widom 601)
6 | B6 | 4.33 log2 enrichment (bound/unbound, relative to Widom 601)
7 | B7 | 2.87 log2 enrichment (bound/unbound, relative to Widom 601)
8 | B8 | 1.96 log2 enrichment (bound/unbound, relative to Widom 601)
9 | B9 | 5.29 log2 enrichment (bound/unbound, relative to Widom 601)
10 | B10 | 4.27 log2 enrichment (bound/unbound, relative to Widom 601)
11 | B11 | 1.12 log2 enrichment (bound/unbound, relative to Widom 601)
12 | B12 | 1.52 log2 enrichment (bound/unbound, relative to Widom 601)
13 | B13 | 5.2 log2 enrichment (bound/unbound, relative to Widom 601)
14 | B14 | 7.68 log2 enrichment (bound/unbound, relative to Widom 601)
15 | B15 | 8.13 log2 enrichment (bound/unbound, relative to Widom 601)

Each binder was assayed against mouse Nr5a2 wild type;histone octamer (Mus musculus;, UniProt P45448;C0HKE1;Q6ZWY9;P84244;P62806 1-560;2-130;2-126;2-136;2-103, |) (assay: SeEN-seq (EMSA of nucleosome library followed by sequencing); 1.2 uM mouse Nr5a2; 20 mM Tris-HCl pH 7.5, 120 mM NaCl, 1 mM MgCl2, 10 uM ZnCl2, 1 mM DTT, 100 ug/ml BSA, room temperature, 30 min; 0.1 uM nucleosome library; high values mean tight binding).

Row | Binder | binding signal
16 | B1 | 1.35 log2 enrichment (bound/unbound, relative to Widom 601)
17 | B2 | 3.22 log2 enrichment (bound/unbound, relative to Widom 601)
18 | B3 | 3.09 log2 enrichment (bound/unbound, relative to Widom 601)
19 | B4 | 5.78 log2 enrichment (bound/unbound, relative to Widom 601)
20 | B5 | 5.66 log2 enrichment (bound/unbound, relative to Widom 601)
21 | B6 | 3.32 log2 enrichment (bound/unbound, relative to Widom 601)
22 | B7 | 2.23 log2 enrichment (bound/unbound, relative to Widom 601)
23 | B8 | 1.98 log2 enrichment (bound/unbound, relative to Widom 601)
24 | B9 | 4.1 log2 enrichment (bound/unbound, relative to Widom 601)
25 | B10 | 3.65 log2 enrichment (bound/unbound, relative to Widom 601)
26 | B11 | 1.33 log2 enrichment (bound/unbound, relative to Widom 601)
27 | B12 | 1.81 log2 enrichment (bound/unbound, relative to Widom 601)
28 | B13 | 3.67 log2 enrichment (bound/unbound, relative to Widom 601)
29 | B14 | 5.73 log2 enrichment (bound/unbound, relative to Widom 601)
30 | B15 | 5.56 log2 enrichment (bound/unbound, relative to Widom 601)

Reference: article PMC11102866, “Nucleosome-bound NR5A2 structure reveals pioneer factor mechanism by DNA minor groove anchor competition”
